This passage reports growth results from PubChem BioAssay (NCI).

SMILES strings stand for the structures. The panel holds about 83,000 compounds, 20% with a hit somewhere; the sample as a whole holds those more often.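 In brief: 96-well plates, 48 h treatment, single concentration, percent growth endpoint.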 Unmarked numbers belong to inactive results. Calls of active or inactive are those of the source. The calls were made as follows: active = growth percent below 10; inactive = the rest.

Among the test systems are SR leukemia; RPMI-8226 leukemia; OVCAR-8 ovarian; OVCAR-5 ovarian; OVCAR-4 ovarian; SK-OV-3 ovarian; IGROV1 ovarian; OVCAR-3 ovarian; HS 578T breast; NCI/ADR-RES ovarian.
Common to all, as to test: NCI-60 one-dose screen, 48 h (100 = growth as untreated, 0 = no growth, -100 = all killed)
Holding throughout (conditions): 10 µM unless noted

For `Cc1ccc2[nH]c3ccccc3c2c1`, the growth in the assay with SR leukemia was 79.6%; with RPMI-8226 leukemia it was 106%; in the assay with OVCAR-8 ovarian, 98.4%; in the assay with OVCAR-5 ovarian, 105%; in the assay on OVCAR-4 ovarian it was 100%; in the assay with SK-OV-3 ovarian, 113%. In addition, the growth was 107% in the assay with IGROV1 ovarian, 104% with OVCAR-3 ovarian, 106% in the assay on HS 578T breast and 109% in the assay on NCI/ADR-RES ovarian.

Regarding `CCOc1ccccc1NC(=O)CCl`, the growth in the assay on SR leukemia is 74.8%; in the assay with RPMI-8226 leukemia it was 88.8%; in the assay on OVCAR-8 ovarian, 86.9%; in the assay with OVCAR-5 ovarian, 124%; in the assay with OVCAR-4 ovarian, 45.9%; with SK-OV-3 ovarian, 109%. The growth is -12% (active) in the assay on IGROV1 ovarian, 95.4% with OVCAR-3 ovarian, 94.9% in the assay with HS 578T breast and 106% in the assay with NCI/ADR-RES ovarian.

As for `O=C(OCC1CCCO1)c1ccc([N+](=O)[O-])cc1` (stereo not given), the growth in the assay on SR leukemia is 116%; in the assay on RPMI-8226 leukemia, 103%; in the assay with OVCAR-8 ovarian it was 99.2%; in the assay with OVCAR-5 ovarian, 109%; in the assay with OVCAR-4 ovarian, 117%; in the assay with SK-OV-3 ovarian, 97.9%. For the same compound, the growth is 101% with IGROV1 ovarian, 111% in the assay with OVCAR-3 ovarian, 96.7% with HS 578T breast and 103% in the assay on NCI/ADR-RES ovarian.

On to `CCCC1OC(c2ccco2)OCC1CC` (stereo not given), for which the growth in the assay with SR leukemia is 106%; with RPMI-8226 leukemia, 94.8%; in the assay with OVCAR-8 ovarian, 101%; in the assay with OVCAR-5 ovarian it was 100%; in the assay on OVCAR-4 ovarian it was 115%; in the assay on SK-OV-3 ovarian it was 113%. Besides, the growth is 95.1% in the assay with IGROV1 ovarian, 109% with OVCAR-3 ovarian, 118% in the assay with HS 578T breast and 107% in the assay with NCI/ADR-RES ovarian.

For the compound `COC(=O)C1(CC(C)=O)NC(=S)NC(=O)C1C#N` (stereo not given), the growth in the assay on SR leukemia was 99.1%; with RPMI-8226 leukemia it was 114%; in the assay on OVCAR-8 ovarian, 112%; with OVCAR-5 ovarian, 107%; in the assay on OVCAR-4 ovarian, 117%; with SK-OV-3 ovarian it was 117%. The growth was 111% in the assay on IGROV1 ovarian, 122% in the assay on OVCAR-3 ovarian, 96.1% with HS 578T breast and 103% in the assay with NCI/ADR-RES ovarian.

Regarding `CC1CN(CCO)CC(C)O1` (stereo not given), the growth with SR leukemia was 103%; with RPMI-8226 leukemia, 111%; in the assay on OVCAR-8 ovarian, 107%; in the assay with OVCAR-5 ovarian it was 93.1%; in the assay on OVCAR-4 ovarian, 99.7%; with SK-OV-3 ovarian, 96.9%. Besides, the growth was 103% in the assay on IGROV1 ovarian, 106% with OVCAR-3 ovarian, 74.4% with HS 578T breast and 106% in the assay on NCI/ADR-RES ovarian.

For the compound `O=S(Cc1ccccc1)/C(=C/NC(=S)Nc1ccccc1)c1ccccc1` (stereo not given), the growth with SR leukemia is 88.4%; in the assay on RPMI-8226 leukemia, 103%; in the assay on OVCAR-8 ovarian, 107%; in the assay with OVCAR-5 ovarian it was 99%; with OVCAR-4 ovarian, 98.3%; with SK-OV-3 ovarian, 91.4%. For the same compound, the growth in the assay with IGROV1 ovarian was 97.6%; with OVCAR-3 ovarian, 105%; with HS 578T breast it was 114%; with NCI/ADR-RES ovarian, 98.4%.

For `O=C(O)CC1=CCCCC1`, the growth with SR leukemia was 96.7%; with RPMI-8226 leukemia, 96.6%; in the assay with OVCAR-8 ovarian, 104%; in the assay on OVCAR-5 ovarian, 98.5%; with OVCAR-4 ovarian, 100%; with SK-OV-3 ovarian, 117%. Moreover, the growth with IGROV1 ovarian was 96.1%; with OVCAR-3 ovarian it was 101%; in the assay with HS 578T breast, 108%; in the assay with NCI/ADR-RES ovarian it was 96.9%.

In the case of `CCCC(=O)CC(=O)c1ccccc1`, the growth is 107% in the assay on SR leukemia; 103% in the assay with RPMI-8226 leukemia; 93.6% in the assay with OVCAR-8 ovarian; 101% in the assay with OVCAR-5 ovarian; 112% with OVCAR-4 ovarian; -20% (active) in the assay with SK-OV-3 ovarian. Moreover, the growth in the assay with IGROV1 ovarian is 108%; in the assay with OVCAR-3 ovarian, 99.4%; in the assay on HS 578T breast it was 106%; with NCI/ADR-RES ovarian it was 100%.

Turning to `O=S(=O)(O)c1ccc(O)c(C2CCCCC2)c1`, the growth in the assay with SR leukemia is 98.3%; in the assay with RPMI-8226 leukemia it was 105%; in the assay on OVCAR-8 ovarian, 102%; in the assay on OVCAR-5 ovarian, 103%; in the assay on OVCAR-4 ovarian, 94.4%; with SK-OV-3 ovarian, 97.1%. Also, the growth is 107% with IGROV1 ovarian, 113% in the assay on OVCAR-3 ovarian, 116% with HS 578T breast and 118% with NCI/ADR-RES ovarian.

As for `CCC(=O)Oc1c(C)cc(O)c2ccccc12`, the growth with SR leukemia is 80.7%; with RPMI-8226 leukemia, 54.6%; in the assay with OVCAR-8 ovarian, 81.4%; in the assay on OVCAR-5 ovarian, 105%; in the assay on OVCAR-4 ovarian it was 82.3%; in the assay with SK-OV-3 ovarian, 104%. Moreover, the growth with IGROV1 ovarian is 88.2%; with OVCAR-3 ovarian it was 72.6%; with HS 578T breast, 91.2%; in the assay on NCI/ADR-RES ovarian it was 85.2%.

For the compound `NS(=O)(=O)c1cc(=O)[nH]c(=O)[nH]1`, the growth with SR leukemia is 135%; in the assay with RPMI-8226 leukemia it was 118%; in the assay with OVCAR-8 ovarian it was 114%; in the assay with OVCAR-5 ovarian, 112%; in the assay with OVCAR-4 ovarian it was 110%; in the assay on SK-OV-3 ovarian, 108%. Moreover, the growth with IGROV1 ovarian was 121%; in the assay on OVCAR-3 ovarian it was 116%; with HS 578T breast, 102%; with NCI/ADR-RES ovarian, 109%.

Regarding `Cc1cc(Cl)cc(Cc2cc(Cl)cc(C)c2O)c1O`, the growth was 1.17% (active) with SR leukemia; -22.8% (active) in the assay with RPMI-8226 leukemia; 48.2% with OVCAR-8 ovarian; 69% in the assay with OVCAR-5 ovarian; 22.2% in the assay with OVCAR-4 ovarian; 51.5% in the assay on SK-OV-3 ovarian. For the same compound, the growth in the assay with IGROV1 ovarian was 33.1%; in the assay on OVCAR-3 ovarian, -2.69% (active); with HS 578T breast, 4.77% (active); in the assay with NCI/ADR-RES ovarian, -10.7% (active).

Turning to `CC1CCC(C(C)(C)[N+](C)(C)C)CC1` (stereo not given), the growth is 94% in the assay on SR leukemia; 102% with RPMI-8226 leukemia; 100% in the assay on OVCAR-8 ovarian; 104% in the assay with OVCAR-5 ovarian; 98.9% in the assay with OVCAR-4 ovarian; 102% in the assay with SK-OV-3 ovarian. The growth is 115% in the assay on IGROV1 ovarian, 107% with OVCAR-3 ovarian, 100% in the assay with HS 578T breast and 107% in the assay on NCI/ADR-RES ovarian.

Take `Nc1cc(F)ccc1[N+](=O)[O-]`: the growth in the assay on SR leukemia is 114%; in the assay on RPMI-8226 leukemia, 106%; in the assay on OVCAR-8 ovarian, 118%; in the assay with OVCAR-5 ovarian, 97.4%; with OVCAR-4 ovarian, 106%; in the assay with SK-OV-3 ovarian it was 114%. Moreover, the growth was 98.4% with IGROV1 ovarian, 115% in the assay on OVCAR-3 ovarian, 98.7% with HS 578T breast and 107% in the assay with NCI/ADR-RES ovarian.
